Hits are enriched below; roughly 4.3% of the tested compounds scored in any of these assays.
NALP1 yeast inh: blocks the NALP1 inflammasome reconstituted in yeast. inhibition, % at 10 µM. S. cerevisiae NALP1/ASC/caspase-1 growth, X-gal OD620, 72 h. 280,000 compounds, 0.61% hits; in the data active = inhibition mostly above about 24%, no sharp cut-off; inactive = mostly below about 32%
UBC13 polyUb: human UBC13 polyubiquitination inhibition; P61088; UBC13 polyubiquitin chain formation, TR-FRET; inhibition, % at 20 µM; 330,000 compounds, 0.47% hits; AID 485273; in the data active = inhibition above about 45%, passing the limit was not always enough; inconclusive = no clear call, values can overlap the other calls
Target sequence (P61088 whole entry, looked up): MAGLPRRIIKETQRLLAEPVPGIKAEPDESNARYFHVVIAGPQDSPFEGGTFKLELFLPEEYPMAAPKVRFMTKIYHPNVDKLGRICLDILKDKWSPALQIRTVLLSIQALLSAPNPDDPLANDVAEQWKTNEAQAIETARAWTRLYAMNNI
GRIN3A LBD mod: modulates the human NR3A ligand-binding domain. NR3A LBD differential scanning fluorimetry, Tm shift; 0% = protein alone, 100% = glycine-bound protein. 340,000 compounds, 2.5% hits. Tm shift relative to glycine control, % at 25 µM. AID 1259313;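 active = melting temperature shift of at least 10% of the positive control shift, at one fixed dose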
Yeast superoxide: caloric restriction mimetics inhibiting age-related superoxide in yeast; superoxide response (% of plate mean), % at 10 µM; S. cerevisiae aged cells, superoxide DHE fluorescence; stronger effect = lower value; 330,000 compounds, 0.18% hits;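 active = superoxide response under a set limit, about three screen SD below normal, cut at about 65% in these data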;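 note: yeast aged for seven days with compound at 30 °C before DHE staining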
dFosB activator: enhances mouse delta FosB homodimer DNA binding | P13346 | purified delta FosB, TAMRA-CDK5 oligo fluorescence polarization; percent of positive-control signal above neutral wells | activation, % at 25 µM | 340,000 compounds, 0.99% hits | AID 493131;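 active = mean activation above about 17%, with every replicate also reaching it, limit read from the data, passing the limit was not always enough; inconclusive = only one of the two conditions met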
Target sequence (P13346 whole entry, looked up): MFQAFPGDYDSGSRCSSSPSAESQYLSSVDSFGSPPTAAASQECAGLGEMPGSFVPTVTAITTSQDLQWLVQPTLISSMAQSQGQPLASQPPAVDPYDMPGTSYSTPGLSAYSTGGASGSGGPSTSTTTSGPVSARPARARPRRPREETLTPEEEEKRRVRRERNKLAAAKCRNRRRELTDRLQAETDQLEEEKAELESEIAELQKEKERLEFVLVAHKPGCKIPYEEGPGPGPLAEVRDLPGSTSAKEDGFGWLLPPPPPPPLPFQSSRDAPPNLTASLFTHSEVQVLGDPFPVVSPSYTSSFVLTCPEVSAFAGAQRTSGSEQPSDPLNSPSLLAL
Hits are given with their value; i = inactive; ? = inconclusive; nt = no result shown.

SMILES	NALP1 yeast inh	UBC13 polyUb	GRIN3A LBD mod	Yeast superoxide	dFosB activator
Cc1csc(NC(=O)c2ccc(COc3ccccc3)o2)n1	43	i	i	i	i
Cc1[nH]n(-c2ccccc2)c(=O)c1C=Nc1ccc(S(=O)(=O)N=C(N)N)cc1	nt	i	i	i	26
COc1ccc2c(c1)sc1nc(-c3ccccc3)cn12	i	i	20.3	i	i
Cc1ccc(-n2[nH]c(C)c(/C=N/Nc3ccc([N+](=O)[O-])cc3[N+](=O)[O-])c2=O)cc1	i	i	22	i	i
O=C(CN(Cc1ccccc1)S(=O)(=O)c1ccccc1)N/N=C/c1ccc([N+](=O)[O-])cc1	i	i	10.0	i	i
O=C(NN=C1C2CC3CC(C2)CC1C3)c1cccs1	41	i	i	i	i
CCCCN(C(=O)C1CCCO1)c1c(N)n(CCC)c(=O)[nH]c1=O (stereo not given)	nt	i	i	i	i
Cc1onc(-c2ccccc2Cl)c1C(=O)N1C=CC(C(F)(F)Cl)=NCC1	i	i	i	i	i
O=C(CCc1ccccc1)N/N=C/c1cccc(O)c1	i	i	i	i	i
Cc1[nH]n(-c2ccccc2)c(=O)c1C(C[N+](=O)[O-])c1ccc(Br)cc1 (stereo not given)	64.6	i	i	i	i
Cc1ccc(S(=O)(=O)c2nc(Nc3nccs3)sc2Cl)cc1	i	i	12	i	i
Cc1cc(C)cc(NC(=O)c2cccc(C(=O)Nc3cc(C)cc(C)c3)n2)c1	i	i	i	i	i
Cc1cc(C(=O)CN2C(=O)NC3(CCCc4sccc43)C2=O)c(C)n1-c1ccccc1 (stereo not given)	i	i	15	i	i
CC(=O)c1ccc(OC(C)C(=O)OCC(=O)NCCc2ccccc2)cc1 (stereo not given)	nt	i	i	i	i
Cc1cc([N+](=O)[O-])ccc1P(=O)(O)c1ccc([N+](=O)[O-])cc1C	nt	nt	15	nt	i
Cc1cccc(OCC(=O)NCC(=O)N/N=C/c2cc(Br)cc(Br)c2O)c1	i	i	17.1	i	i
O=[N+]([O-])c1nn(-c2ccc3c(c2)OCCO3)n(O)c1=NCc1ccc(F)cc1Cl	i	i	i	i	i
Cc1[nH]n(-c2ccccc2)c(=O)c1C(c1ccc(C(=O)O)cc1)c1c(C)[nH]n(-c2ccccc2)c1=O	i	i	i	i	i
COCCCN(C(=O)CC1OC(=O)c2ccccc21)c1c(N)n(Cc2ccccc2)c(=O)[nH]c1=O (stereo not given)	i	i	i	i	i
COc1cccc(NC(=O)c2cc([N+](=O)[O-])ccc2NC(=O)CNCC2CCCO2)c1 (stereo not given)	i	i	i	64	i
COc1ccccc1CNC(=O)CSc1ncc(C(=O)Nc2ccccc2)c(=O)n1C	nt	65	i	i	i
Cc1ccc(O)c(-c2cc(-c3cccc(F)c3)n[nH]2)c1	i	?	12	i	i
CC(=O)Nc1ccc(S(=O)(=O)NC2CC(=O)N(c3ccc4c(c3)OCCO4)C2)cc1 (stereo not given)	nt	i	16.8	i	i
CC(=O)Nc1ccc(S(=O)(=O)Nc2nc3ccc([N+](=O)[O-])cc3s2)cc1	i	i	16	i	i
CCN(CC)c1ccc(NC(=O)/C=C\c2ccccc2Cl)cc1	i	i	26	i	i
SMILES	NALP1 yeast inh	UBC13 polyUb	GRIN3A LBD mod	Yeast superoxide	dFosB activator
NC(=O)c1ccc(CN2CCc3ccccc3C2)cc1	i	i	i	i	i
Cc1nc(-c2ccc(C(=O)Nc3cccc(Br)c3)cc2)cs1	i	i	32.3	i	i
O=[N+]([O-])c1cccc(/C=C/c2nc3ccc([N+](=O)[O-])cc3[nH]2)c1	i	i	16.0	i	i
Oc1oc(-c2ccccc2)nc1/C=N/c1ccccn1	i	i	i	i	i
Cc1onc(-c2ccccc2)c1C(=O)OCC(=O)Nc1cccc(Cl)c1	nt	i	13	i	i
Cc1ccc(C)c(NC(=O)C2CCCN(c3cnccn3)C2)c1 (stereo not given)	i	i	i	i	i
C=CCn1c(=NC(=O)c2sc3ccccc3c2Cl)sc2cc(S(N)(=O)=O)ccc21	i	i	16	i	i
O=C(CSc1ncccn1)NCc1cccc(Cl)c1	i	i	i	i	i
Oc1cccc(-c2nc3c4c(ncn3n2)-c2ccccc2CC42CCCC2)c1	i	i	37	i	i
Cc1sc2ncn(CC(=O)OC(C)C)c(=O)c2c1C	i	nt	nt	nt	nt
O=C(COC(=O)c1cc(NS(=O)(=O)c2cccs2)ccc1O)Nc1cc(Cl)ccc1Cl	i	i	30	i	51
CCN1CCC(O)(/C=C/c2ccc(C(C)C)cc2)C(C(=O)/C=C/c2ccc(C(C)C)cc2)C1 (stereo not given)	nt	nt	24	nt	54
NC(=O)c1nsc(C(=O)N(c2ccccc2)C(C(=O)NC2CCCC2)c2ccncc2)c1N (stereo not given)	i	i	i	i	i
Fc1ccc(/C=C\c2nccc3c2[nH]c2ccccc23)cc1	i	i	13	i	nt
COc1ccccc1NC(=S)NNC(=S)Nc1ccc(OC(F)F)cc1	i	i	31.9	i	i
Cc1ccc(C)c(NC(=O)Cn2ccn(-c3ccc4c(c3)OCO4)c(=O)c2=O)c1	nt	i	i	i	i
CCc1nnc(NC(=S)Nc2ccccc2)s1	i	i	i	i	i
CCOC(=O)N1CCC(NC(=O)c2cc(S(=O)(=O)NCCc3ccccc3)ccc2F)CC1	i	i	i	i	i
Cc1ccc(S(=O)(=O)N(Cc2ccc(F)cc2)Cc2ccco2)cc1	i	i	12	i	i
Cc1ccc(C(=O)Nc2ccc(C(=O)N/N=C/c3ccncc3)cc2)cc1	i	i	nt	i	nt
O=C(COc1ccc(/C=C2/NC(=O)NC2=O)cc1)Nc1ccc(F)cc1	i	i	i	i	40
Cc1[nH]c2ccccc2c1C(=O)CSC(=S)N1CCOCC1	nt	i	14	i	i
COc1ccc(/C(C)=N/NC(=O)c2ccncc2)cc1	i	i	i	i	i
O=C(CNc1ccc2ccccc2c1)N/N=C/C=C/c1cccc([N+](=O)[O-])c1	i	i	22	i	i
COc1ccc(CN2C(=NC(=O)C3CCCO3)SC3CS(=O)(=O)CC32)cc1OC (stereo not given)	i	i	i	i	i
SMILES	NALP1 yeast inh	UBC13 polyUb	GRIN3A LBD mod	Yeast superoxide	dFosB activator
Brc1ccc(/C=N/Nc2nc3ccccc3o2)cc1	i	i	28.4	i	i
COc1cc(C(=O)NCc2ccc(C)cc2)ccc1OC(F)F	i	i	12	i	i
O=S(=O)(Nc1cc(C(F)(F)F)ccc1N1CCOCC1)c1ccc2ccccc2c1	i	i	i	i	i
CC(C)(C)c1ccc(C(=O)NCc2nnc(SCC(=O)NCC3CCCO3)o2)cc1 (stereo not given)	i	i	i	i	i
CC(C)Cn1c(=S)[nH]c2cc(C(=O)O)ccc2c1=O	nt	i	i	i	i
COc1ccc(C)c2sc(N(CCN(C)C)C(=O)/C=C/c3cccs3)nc12	i	i	i	i	78
CC(=O)c1ccccc1NC(=O)COC(=O)/C(=C/c1ccccc1)n1nnnc1C	i	i	i	i	i
Oc1ccc(/C=C/c2nc(-c3ccccc3O)n(-c3ccccc3)n2)cc1	i	i	14	i	i
Cc1ccc(S(=O)(=O)Nc2nc(C)c(NC(=O)Nc3ccc(Cl)cc3Cl)s2)cc1	i	i	28	i	i

Bioassay records deposited in PubChem BioAssay by several laboratories.
